Most compounds without a hit are left out; they make up all but 7.5% or so of the library.
FLuc counter = qHTS profiling assay for firefly luciferase inhibitor/activator using purifed enzyme and Km concentrations of substrates (counterscreen for miR-21 project); Luciferin 4-monooxygenase (Photinus pyralis), P08659; purified FLuc, Km substrates, luminescence inhibition; Potency, µM (doses to about 57.5 µM), without a hit: top-dose activity change, negative = inhibition, hits mostly inhibitors; hit rate 6.9% among 360,000;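 further: plate controls were vehicle for no effect and reference inhibitor for full effect; nearly all actives have a fitted effect of over 55% in size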
Target sequence (P08659 whole entry, looked up): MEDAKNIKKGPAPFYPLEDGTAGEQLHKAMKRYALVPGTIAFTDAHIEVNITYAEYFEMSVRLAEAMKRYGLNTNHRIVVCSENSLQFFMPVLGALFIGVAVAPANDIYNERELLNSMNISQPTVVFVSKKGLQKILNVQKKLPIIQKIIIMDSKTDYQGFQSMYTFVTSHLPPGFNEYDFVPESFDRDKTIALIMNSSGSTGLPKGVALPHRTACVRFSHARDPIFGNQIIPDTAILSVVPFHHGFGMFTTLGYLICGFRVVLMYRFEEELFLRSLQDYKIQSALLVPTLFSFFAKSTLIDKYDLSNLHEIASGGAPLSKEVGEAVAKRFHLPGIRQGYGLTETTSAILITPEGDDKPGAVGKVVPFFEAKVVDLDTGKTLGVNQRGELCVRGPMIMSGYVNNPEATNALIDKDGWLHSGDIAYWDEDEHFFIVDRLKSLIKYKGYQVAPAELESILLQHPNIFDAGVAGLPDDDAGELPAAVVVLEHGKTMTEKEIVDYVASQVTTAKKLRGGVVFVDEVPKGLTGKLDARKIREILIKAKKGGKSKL
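Purified P. pyralis luciferase (10nM final) with 10uM D-luciferin and 10uM ATP (Km levels) in 50mM Tris acetate pH 7.5, 10mM Mg acetate, 0.01% Tween-20, 0.05% BSA; qHTS 6-point titration, ~60 µM downward; luminescence read.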
SMN2 splice enh = qHTS Assay for Enhancers of SMN2 Splice Variant Expression; HEK293 SMN2-luciferase splicing reporter, luminescence, 30-36 h; Potency, µM (series often up to 46.1 µM), without a hit: at the highest dose activity change, positive = activation, most hits filed as activators; hit rate 2.8% among 210,000; further: % of control where 0% means no effect; nearly all actives have a fitted effect of over 55% in size
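HEK293 cells carry an SMN2 minigene-luciferase reporter in which exon 7 inclusion puts luciferase in frame. Cells were seeded at 2000 cells/well, attached for 10-12 hours, then exposed to compounds for 30-36 hours at 37C before ONE-Glo luminescence.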
KinaseGlo FLuc = Counterscreen for Luciferase (Kinase-Glo TM) Inhibition; hit rate 0.28% among 200,000; AID 1379, 2008; Luciferin 4-monooxygenase (Photuris pensylvanica), Q27757; Kinase-Glo luciferase, ATP luminescence, 8 min; Potency, µM (highest dose often 38.3 µM), inactives show at the top dose activity change, negative = inhibition, most hits filed as inhibitors; further: on the % scale 0 is the no-effect control and ±100 the full control effect; nearly all actives have a fitted effect of over 60% in size
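Inhibition of Kinase-Glo luciferase light generation was assessed at 10 uM ATP in pH 7.2 imidazole buffer, with luminescence measured after eight minutes at ambient temperature.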
ELG1 genotox = qHTS screen for small molecules that induce genotoxicity in human embryonic kidney (HEK293T) cells expressing luciferase-tagged ELG1 | HEK293T ELG1-luciferase reporter, luminescence, 16 h | Potency, µM (doses to about 46 µM), for inactives: top-dose activity change, positive = activation, most hits filed as activators | hit rate 1.3% among 330,000; further: % of control where 0% means no effect; nearly all actives have a fitted effect of over 60% in size
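Step 1: seed 2,000 HEK293T ELG1-luciferase cells per well. Step 2: add compound or DMSO, incubate 16 hr at 37 °C. Step 3: ONE-Glo, 30 min at room temperature, read luminescence.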
Rab9 prom act = qHTS Assay for Rab9 Promoter Activators; Huh7 Rab9 promoter-luciferase reporter, luminescence, 24 h; Potency, µM (doses to about 9.22 µM), without a hit: top-dose activation, negative = inhibition, most hits filed as activators; hit rate 2.8% among 320,000; further: % of control where 0% means no effect; nearly all actives have a fitted effect of over 60% in size
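Promoter activation is measured as luciferase luminescence in Huh7 cells stably transfected with a Rab9 promoter–luciferase construct, following 24 h compound exposure at 37 °C and 10 min reagent incubation at ambient temperature.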
NPC1 promoter act = qHTS Assay for NPC1 Promoter Activators; Potency, µM (series often up to 9.22 µM), without a hit: at the top dose activation, usual class: activators; AID 485313, 2010; hit rate 2.4% among 320,000; Huh7 NPC1 promoter luciferase reporter, 24 h; further: % of control where 0% means no effect; nearly all actives have a fitted effect of over 60% in size
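Huh7 cells stably carrying NPC1 promoter–luciferase, plated in Opti-MEM with 10% FBS for 2 h, were exposed to compound in DMSO for 24 h at 37 °C; luciferase reagent was added for 10 min and luminescence read.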
* hit, by the source's call; ? = inconclusive; nt = no result given; [ ] = dose if it differs, or a comment. The call rests on the fitted dose curve; in most records, active means well fitted curve in the direction sought with a large enough effect; inconclusive means small, poorly fitted or top-dose-only effect, or another doubt; inactive means no such curve, though single readings can be large; an effect the other way counts as inactive or inconclusive. Potency means the concentration at half of the fitted maximal effect.

SMILES	FLuc counter	SMN2 splice enh	KinaseGlo FLuc	ELG1 genotox	Rab9 prom act	NPC1 promoter act
CCOC(=O)/C(C#N)=C\c1cc(C)n(-c2ccccc2)c1C	0.43µM*	-66%	-3%	?	1.8µM*	1.6µM*
CN1CCN(C(=O)c2cc3cc(F)ccc3[nH]2)CC1	-14%	nt	nt	0%	3%	2%
Cc1ccc2c(c1)NC(=O)CC(c1ccccc1)=N2	12µM*	?	-7%	13%	?	10%
O=C(Nc1cccc(C(=O)N2CCN(c3cccc(Cl)c3)CC2)c1)c1ccccc1	-5%	-23%	-1%	-19%	1%	0%
CC(C)c1ccc(NC(=O)c2snc3ccc(Cl)cc23)cc1	7.6µM*	14µM*	-1%	?	2.2µM*	2.5µM*
CC(C)c1ccc(C2=CC(c3cccc(Cl)c3)n3c(nc4ccccc43)N2)cc1 (configuration not stated)	21µM*	nt	nt	nt	nt	nt
CC1CN(C(=O)c2ccc(COc3ccc(C(C)C)cc3)o2)CC(C)O1 (configuration not stated)	13µM*	nt	2%	?	?	?
O=c1[nH]c(C2CC2)nc2sc3c(c12)CCCC3	-14%	-3%	0%	2%	-10%	-3%
C/C(=N\Nc1ccc([N+](=O)[O-])cc1)c1ccco1	7.6µM*	nt	-11%	?	3.5µM*	?
O=C(CSc1ncn[nH]1)N/N=C/c1ccc(Br)cc1	15µM*	nt	nt	1%	0%	1%
Cc1cc2nc(-c3ccc(=O)[nH]c3)n(C)c2cc1C	17µM*	nt	nt	10%	12%	5%
Cc1cccc(/N=C/c2c(O)[nH]c3ccccc23)n1	4.3µM*	?	-20%	?	3.5µM*	?
O=C(OCC(=O)c1c[nH]c2ccccc12)c1ccco1	9.5µM*	1%	-3%	16µM*	8%	7%
COc1ccc(-c2cc3c(=O)n(CC(=O)N4CCCCC4)ncn3n2)cc1	?	nt	nt	12%	18%	30%
O=C(Nc1ccccc1O)c1csc2c1CCCC2	9.5µM*	16µM*	-2%	?	?	?
O=C(Nc1nnc(C2CC2)s1)c1cc2ccccc2o1	13µM*	nt	nt	?	3.5µM*	2.8µM*
CC(=O)N1CCc2cc(CNS(=O)(=O)c3ccc(Br)s3)ccc21	-2%	nt	nt	nt	nt	nt
O=C(N/N=C/c1cccnc1)c1ccccc1Cl	11µM*	nt	nt	15%	25%	24%
Cc1cccc(OC(=O)c2snnc2C)c1	5%	nt	nt	nt	nt	nt
COc1ccccc1-c1cc(-c2ccccc2)nc(=O)[nH]1	0%	nt	nt	1%	-2%	1%
CC(/C=N/NC(=O)c1cc(-c2ccncc2)nc2ccccc12)=C\c1ccco1	-15%	-18%	-2%	2%	-9%	-7%
COc1ccc(C2N3CC4(C)CN2CC(c2ccccc2)(C3)C4=O)cc1 (configuration not stated)	0%	4%	nt	nt	nt	nt
O=C(Nc1ccccc1N1CCOCC1)c1cc2ccccc2o1	9.5µM*	nt	nt	4%	16%	?
COc1cccc(CNC(=O)c2ccc3nc(-c4ccc(F)cc4)c(-c4ccc(F)cc4)nc3c2)c1	-17%	nt	nt	nt	nt	nt
Nc1nonc1C(=O)N/N=C\c1cc2c(cc1Cl)OCO2	?	nt	nt	15%	-2%	-7%
SMILES	FLuc counter	SMN2 splice enh	KinaseGlo FLuc	ELG1 genotox	Rab9 prom act	NPC1 promoter act
O=C(O)c1ccc(N/N=C/c2cccc3nccnc23)cc1	6.7µM*	nt	nt	8%	?	?
O=C(NCc1ccco1)/C(=C/c1ccc(C(F)(F)F)cc1)c1nc2ccccc2[nH]1	12µM*	25%	-6%	?	15%	10%
Cc1ccc(C(=O)Cn2c3c(sc2=N)CCCC3)cc1	nt	0.5µM*	?	nt	nt	nt
COc1ccc(O)c(/C=N/NC(=O)c2cccc(N3CCCC3=O)c2)c1	11µM*	nt	nt	13%	-8%	-39%
COC(=O)c1ccccc1N(C)S(=O)(=O)c1cc2c3c(c1)CC(=O)N3CCC2	-3%	nt	nt	nt	nt	nt
CCCCNc1nc(N)nc(-c2cc(Cl)ccc2O)n1	9.5µM*	6.3µM*	-1%	?	2.8µM*	3.5µM*
O=C(COC(=O)c1ccco1)c1ccccc1	6µM*	nt	nt	?	0%	-7%
COc1ccc(-c2ccc(SCC(=O)NC3CCCCC3)nn2)cc1OC	5.4µM*	nt	nt	9%	?	27%
O=C(/C=C/c1cccs1)NC1CC1	-18%	2%	-4%	4%	18%	7%
CC(=O)Nc1ccc(NC(=O)Nc2ccccc2)cc1	17µM*	nt	nt	17%	?	?
Cc1cc(C)nc(Nc2cccc3ccccc23)n1	-4%	nt	nt	0%	-2%	5%
CC(=O)n1cc(/C=N/NC(=O)c2ccc(Cl)cc2)c2ccccc21	3.4µM*	nt	nt	8%	23%	29%
CCn1c(C(=O)OC)cc2c1ccn2-c1ccc(F)cc1	9.5µM*	16µM*	1%	16µM*	?	?
O=C(Nc1ccccc1)Nc1ccc(Oc2cccnc2)nc1	13µM*	nt	nt	6%	25%	27%
CC(=O)c1sc(NCc2ccc(C)cc2)nc1C	15µM*	nt	nt	23µM*	2.8µM*	3.2µM*
COc1ccccc1CCNC(=O)CCc1c(C)c2cc3c(C)coc3cc2oc1=O	-2%	11%	nt	nt	nt	nt
CCCc1nc2sc3c(c2c(=O)[nH]1)CCCC3	?	nt	-2%	1%	1%	-2%
CCc1ccc2oc(-c3cc(NC(=O)C(C)C)cc(C)c3O)nc2c1	-12%	6%	nt	nt	nt	nt
COc1ccccc1CNC(=O)c1ccc(CSc2nc3ccncc3n2Cc2cccc(F)c2)cc1	5%	1%	nt	nt	nt	nt
CC(=O)Nc1ccc(CCc2nc3ccccc3[nH]2)cc1	-7%	nt	nt	7%	18%	1%
Cc1ccccc1/C=N/NC(=O)c1cccnc1	?	nt	nt	8%	0%	-2%
